The values below come from PubChem BioAssay (NCI).

Structures are written as SMILES. This is part of a sample that, as a whole, favours compounds with a hit. Of some 83,000 tested, about 20% had one in any assay.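 Assay: single dose, 48 h. Readout: percent growth (0 = no net growth; negative = cell death). Active: <10.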 Values without a mark were called inactive. The source made the active and inactive calls.

The subject of the assay is HCT-15 colon. In words: NCI-60 one-dose screen, 48 h (100 = growth as untreated, 0 = no growth, -100 = all killed). The note with it: 10 µM unless noted.
With `COc1ccc2c(c1)C(=Nc1cc(OC)c(OC)c(OC)c1)C(=O)N2`, the growth was 100%.
Turning to `COc1cnc2c(c1)C(=O)c1c-2n(CCCn2ccnc2)c(=O)c2cc(F)ccc12`, the growth is -28.4% (active).
With `C[C@]12CCC(=O)C=C1CCC1C2[C@@H](O)C[C@@]2(C)C1CC[C@]2(O)C(=O)COC(=O)CCC(=O)O` (some centres undefined) the figure was 112%; with `C[C@@H]1[C@H]2[C@H](C=C3[C@@H]4CC[C@H]5Cc6nc7c(nc6C[C@]5(C)[C@H]4C[C@@H](O)[C@@]32C)C[C@@H]2CC[C@H]3C4=C[C@@H]5O[C@@]6(CC[C@](C)(CO)O6)[C@@H](C)[C@@]5(O)[C@@]4(C)[C@H](O)C[C@@H]3[C@@]2(C)C7)O[C@]12CCC(C)(C)O2`, 11.2%; with `CCOC(=O)/C=C1/SC(=Nc2ccc(C#N)cc2)N(Cc2ccco2)C1=O`, -4.1% (active).
To `C[C@H](C(=O)N[C@@H](Cc1ccc(-c2ccccc2)cc1)C(=O)NC1CC(C)(C)NC(C)(C)C1)c1ccc(-c2ccccc2)c(F)c1` belongs -75% (active); to `Nc1ccccc1C#Cc1ccccc1C#Cc1ccc(OCCCCCCOc2ccc(C#Cc3ccccc3C#Cc3ccccc3N)cc2)cc1`, 106%; to `CCSc1nc(-c2ccco2)n2nc(-c3ccco3)cc2n1`, 78.1%.
As for `CN(C)c1ccc(-c2nc3ncc(Br)cc3o2)cc1`, the growth is 115%.
To `CN1CCN(c2nc3scc(-c4ccccc4)c3c(=O)[nH]2)CC1` belongs 104%.
With `CC(=O)OC1Oc2cc(C)c(C)cc2-c2oc(=O)c(-c3ccccc3)cc21` (centres undefined) the figure was 6.95% (active); with `N#CC(C#N)C(C#N)C#N`, 103%; with `CCOC(=O)c1sc(NC(=O)COc2cccc(/C=C3\CCc4cc(OC)ccc4C3=O)c2)nc1C`, 56.5%.
As to `COc1cnc2c(c1)C(=O)c1c-2n(CCCN2CCOCC2)c(=O)c2cc(F)ccc12`, the growth is 8.29% (active).
With `CCN1CC2=C(Nc3nc(SC)[nH]c(=O)c3C2c2cc(OC)c(OC)c(OC)c2)/C(=C/c2cc(OC)c(OC)c(OC)c2)C1` (centres undefined) the figure was 104%; with `CCOC(=O)CCC(=O)O[C@H]1[C@H](O[C@@H]2[C@@H](C)[C@H](O[C@H]3C[C@@](C)(OC)[C@@H](O)[C@H](C)O3)[C@@H](C)C(=O)O[C@H](CC)[C@@](C)(O)[C@H](O)[C@@H](C)C(=O)[C@H](C)C[C@@]2(C)O)O[C@H](C)C[C@@H]1N(C)C`, 98.1%.
With `CNCCCn1c2c(c3ccc(F)cc3c1=O)C(=O)c1cc(OC)cnc1-2`, the growth is -3.12% (active).
As to `NC(=NCCCCCCN=C(N)/N=C(\N)Nc1ccc(Cl)cc1)/N=C(\N)Nc1ccc(Cl)cc1`, the growth is 17.2%.
With `O=C1CSC(c2ccccc2Cl)N1c1nnc(Cn2nnc3ccccc32)o1` (centres undefined) the figure was 74.8%.
As to `O=C(O)CCC(=O)OC[C@@H](NC(=O)C(Cl)Cl)[C@H](O)c1ccc([N+](=O)[O-])cc1`, the growth is 93.9%.
Turning to `COc1ccc(-c2cc(-c3nnc(SCC(=O)Nc4ccc(C(C)=O)cc4)n3-c3ccccc3)c3ccccc3n2)cc1OC`, the growth is 102%.
To `C[C@H](C(=O)N[C@@H](Cc1ccc(-c2ccccc2)cc1)C(=O)NC1CC(C)(C)N(C)C(C)(C)C1)c1ccc(-c2ccccc2)c(F)c1` belongs -81.2% (active).
With `O=C(O)C1C(c2ccccc2)c2ccccc2C(O)C1CO` (centres undefined) the figure was 98.2%.
With `CSc1nc(Nc2ccc(S(=O)(=O)Nc3ccon3)cc2)c(C#N)c(-c2ccc(Cl)cc2)n1` the figure was 87.9%; with `Cc1cc(C)c(C(=O)c2cccs2)c(C)c1`, 102%.
Consider `COC(=O)C1(NC(=O)CNC(=O)OCc2ccccc2)CCCC1`, for which the growth was 103%.
For the compound `Cc1cc(C)nc(NS(=O)(=O)c2ccc(Nc3nc4nc(SCc5ccccc5)nc(-c5ccc(O)cc5)c4c(=O)[nH]3)cc2)n1`, the growth is 109%.
With `Nc1ccc(N=Nc2ccccc2)cc1[N+](=O)[O-]` the figure was 68.8%; with `NS(=O)(=O)c1cc2c(cc1Cl)NC=NS2(=O)=O`, 102%; with `CCOC(=O)C1=CCC(n2cc(C)c(=O)[nH]c2=O)O1` (centres undefined), 111%.
To `C[C@@H]1C[C@@H]([C@@H](CC2CC(=O)NC(=O)C2)OC(=O)CC(=O)c2ccccc2)C(=O)[C@@H](C)C1` belongs 8.97% (active).
To `OCc1n(Cc2ccc3ccccc3c2)cc[n+]1Cc1ccc2ccccc2c1` belongs 100%; to `COc1cnc2c(c1)C(=O)c1c-2n(CCCNC2=NCCS2)c(=O)c2cc(F)ccc12`, 43.3%.
In the case of `Cc1onc(-c2ccccc2Cl)c1C(=O)N[C@@H]1C(=O)N2[C@@H]1SC(C)(C)[C@@H]2C(=O)O`, the growth is 106%.
To `C[C@H]1O[C@@H](O[C@H]2[C@@H](O)C[C@H](O[C@H]3[C@@H](O)C[C@H](O[C@H]4CC[C@]5(C)C6C[C@@H](O)[C@]7(C)[C@@H](C8=CC(=O)OC8)CC[C@]7(O)C6CC[C@@H]5C4)O[C@@H]3C)O[C@@H]2C)C[C@H](O)[C@@H]1O` (some centres undefined) belongs -94.9% (active); to `CC1CN(/N=C/c2ccc([N+](=O)[O-])o2)C(=N)O1` (centres undefined), 97.8%.
To `O=C1NCCc2c1noc2-c1ccccc1` belongs 106%; to `CC(=O)c1ccccc1NC(=O)C(C)(c1ccccc1)c1ccccc1`, 104%.
With `Cc1n(Cc2ccc3ccccc3c2)c2ccccc2[n+]1Cc1ccc2ccccc2c1` the figure was 15.7%.
